Compound activity deposited in PubChem BioAssay by National Center for Advancing Translational Sciences (NCATS).
This is a sample that favours compounds with a hit; in the whole collection about 5.2% have one here.
Tau FP inhib – qHTS for Inhibitors of Tau Fibril Formation, Fluorescence Polarization. 0.39% of 280,000 active. Potency, µM (highest dose often 57.7 µM), for the others: top-dose activity, negative = inhibition, most hits filed as inhibitors. AID 1468, 2008. K18 P301L tau heparin fibrillization, Alexa594 FP, 6 h; note: potency is the fitted concentration of half-maximal effect; nearly all actives have a fitted effect of over 55% in size
Target sequence (P10636 561-689 P618L limits assumed): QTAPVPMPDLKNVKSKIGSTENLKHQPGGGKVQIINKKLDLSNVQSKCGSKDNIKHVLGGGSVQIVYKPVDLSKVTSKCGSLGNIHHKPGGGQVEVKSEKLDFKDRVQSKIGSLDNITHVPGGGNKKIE
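Read-out: fluorescence polarization of Alexa 594-labeled tau (0.24 uM), 555 nm excitation, 632 nm emission. Mixtures held 15 uM unlabeled K18 P301L, compound and 20 uM heparin, pH 7 acetate buffer, incubated 6 hr at 37 C.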
Tau fibril ThT – qHTS for Inhibitors of Tau Fibril Formation, Thioflavin T Binding; 2.1% of 270,000 active; Potency, µM (titrated, usually from 57.4 µM), inactives show at the highest dose activity, negative = inhibition, actives largely listed as inhibitors; Microtubule-associated protein tau (Homo sapiens), P10636; recombinant tau K18 P301L, heparin-induced fibrillization, ThT fluorescence; AID 1460, 2008; note: potency is the fitted concentration of half-maximal effect; nearly all actives have a fitted effect of over 55% in size
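Tau K18 P301L fragment (15 uM unlabeled plus 0.24 uM Alexa 594-labeled) in 100 mM sodium acetate pH 7 with compound, fibrillization induced by 20 uM heparin for 6 hr at 37 C. Thioflavin T (30 uM) added, fluorescence read after 1 hr (ex 450, em 510 nm).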
Sfp inh – qHTS Assay for Inhibitors of Bacillus subtilis Sfp phosphopantetheinyl transferase (PPTase); 4'-phosphopantetheinyl transferase ffp (Bacillus subtilis), Q9F4F7; Biochemical Sfp PPTase activity, qHTS; Potency, µM, without a hit: largest response in the series, negative = inhibition, usual class: inhibitors; 3.5% of 310,000 active; AID 1490, 2009;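 note: the enzyme is Sfp with the accession as filed and its product quenches rhodamine fluorescence; potency is the fitted concentration of half-maximal effect; 0% = enzyme reaction without inhibitor and -100% = no enzyme wells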
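Step 1, compound plus 15 nM Sfp-PPTase, 15 min, room temperature. Step 2, add rhodamine-CoA (5 uM) and BHQ-2-YbbR (12.5 uM). Step 3, read 525/598 nm fluorescence at 0 and 30 min.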
Tau fluor cs – Counterscreen qHTS for Inhibitors of Tau Fibril Formation, Fluorescence Polarization. AID 1463, 2008. tau K18 P301L (four-repeat tau fragment) Alexa594 fluorescence, heparin fibrillization. Potency, µM (doses to about 57.7 µM), for the others: at the highest dose activity change, negative = decrease. 0.93% of 280,000 active; note: potency is the fitted concentration of half-maximal effect; nearly all actives have a fitted effect of over 55% in size
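Human K18 P301L tau (15 uM unlabeled plus 0.24 uM Alexa 594-labeled, final) in 100 mM sodium acetate pH 7 was mixed with compound and 20 uM heparin and incubated 6 hr at 37 C.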
FBPA coupling cs – qHTS Assay for Inhibitors of Fructose-1,6-bisphosphate Aldolase from Giardia Lamblia: Coupling assay counterscreen. coupling enzyme system counterscreen, AmpLite Red fluorescence. activity change, negative = inhibition, % at 58.2 µM, hits read low. 0.67% of 290,000 active; in the data active = activity change below about -30%
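Counterscreen of the coupled detection system alone, without aldolase: glyceraldehyde-3-phosphate coupling enzymes plus AmpLite Red readout. Compounds at 57.5 uM final, 10 min RT preincubation, 20 min RT reaction, fluorescence 525/598 nm.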
Starred values were filed as active, the others as inactive; ? = inconclusive; / = no result shown; [ ] = dose if it differs, or a comment. Unless noted, calls come from the whole dose curve; as a rule, active = well fitted curve in the direction sought with a large enough effect; inconclusive = small, poorly fitted or top-dose-only effect, or another doubt; inactive = no such curve, though single readings can be large; an effect the other way counts as inactive or inconclusive. Unless noted, % is set by controls: 0 for no effect and ±100 for the full control effect.

SMILES	Tau FP inhib	Tau fibril ThT	Sfp inh	Tau fluor cs	FBPA coupling cs
O=C1C=CC(=O)C2=C1C1c3ccccc3C2c2ccccc21	35µM*	20µM*	3.2µM*	?	-11
O=[N+]([O-])c1ccc(O)c(/C=N/Nc2nc3ccccc3[nH]2)c1	5%	8.9µM*	12%	?	0
COc1ccc(N2C(=O)c3ccccc3C2=O)cc1	2%	-5%	12%	5%	2
CCOc1ccc2nc(NC(=O)c3nc(SCc4ccccc4F)ncc3Cl)sc2c1	8%	13%	/	17%	/
Cc1ccc(C(=O)NNC(=S)Nc2cccc3ccccc23)s1	?	13µM*	-2%	-27%	1
CC(C)(C)c1ccc(C(=O)NN=C2CCCC2)cc1	/	/	15%	/	0
N#C/C(=C\c1ccc(-c2cccc(Cl)c2)o1)C(=O)Nc1cccc2cccnc12	8%	2.5µM*	-1%	-17%	1
CCOC(=O)c1ccc(NC(=O)Cc2ccc(-n3c(CC)nc4cccnc43)cc2)cc1	-1%	1%	/	-25%	/
CCOc1cccc(-c2cc(=O)[nH][nH]2)c1	?	3.5µM*	14%	-21%	-11
Cc1ccc(-c2nn(-c3cccc(F)c3)cc2CN2CCN(c3ccccn3)CC2)o1	-6%	?	40µM*	-26%	-3
COc1ccc(NC(=O)NC(C)(C(F)(F)F)C(F)(F)F)cc1	5%	-7%	20%	-4%	-1
OCC1(CCc2ccccc2)CCN(Cc2cnc(N3CCCC3)s2)CC1	-1%	2%	50µM*	-4%	-1
Cc1ccc(CN2CCN(/N=C/c3ccc(O)c(O)c3)CC2)cc1	/	/	-74%	/	-4
CCCCCCOc1ccc(C(=N)N(CCCC)CCCC)c2ccccc12	/	/	18µM*	/	/
O=C(CCN1C(=O)/C(=C/c2cccc(Br)c2)SC1=S)Nc1cccnc1	-17%	?	1%	-22%	-4
CCCCc1ccc(/C=C2/C(=O)ON=C2c2ccccc2)s1	-3%	?	-11%	-4%	9
CCc1ccc(OCC(=O)Nc2ccc(Cl)c(-c3nc4ncccc4o3)c2)cc1	?	-9%	/	-25%	/
O=C(CN1C(=O)/C(=C/c2cccc(Br)c2)SC1=S)Nc1cccnc1	?	?	-5%	8.9µM*[quencher]	0
C=CC[n+]1c(-c2ccc(OC)cc2)csc1NNC(=O)Nc1ccccc1	1%	?	50µM*	?	2
COc1cccc(/C=C2\SC(=S)N(CCCC(=O)Nc3ccc(C(=O)O)cc3)C2=O)c1	/	/	-11%	/	/
Cc1ccc([C@@H]2[C@@H]3C(=O)N(c4ccccc4)C(=O)[C@@H]3[C@]3(C)C(=O)N(Cc4ccccc4)CC(=O)N23)o1	/	/	8%	/	-1
COc1ccc(NC(=O)CCCn2cnc3ccccc3c2=O)cc1	/	/	50µM*	/	1
CCn1c2ccccc2c2nn(C)c(=N)nc21	9%	7%	11%	7%	3
O=C(NCc1ccccn1)C1(C(F)(F)F)CC(CCCO)CCCO1 (stereo not given)	/	/	17%	/	2
COCc1cc(C)nc2sc3c(c12)NC(c1ccccc1C(=O)O)N(c1cccc(C(F)(F)F)c1)C3=O (stereo not given)	-1%	-11%	/	-10%	/
COc1ccccc1N1CCN(C(=O)c2cccc(C(=O)N3CCN(c4ccccc4OC)CC3)c2)CC1	/	/	17%	/	0
CCc1ccc(C(c2ccccc2)c2c[nH]c3ccc(C)cc23)s1 (stereo not given)	?	13µM*	/	10µM*[quencher]	/
COc1ccc(NC(=O)Cn2c(=O)nc(-c3ccccc3)c3ccccc32)cc1OC	3%	-1%	/	1%	/
O=C(CN1CC(=O)Oc2ccccc21)NCc1ccco1	-8%	-20%	56µM*	-9%	-3
CCOc1ccc(CNCc2c(C(=O)O)c(C)n(Cc3ccc(C)cc3)c2C)cc1	6%	-4%	/	-3%	/
